Results published in the supplement of paper PMC6555819.

Columns and labels:
Assay in all cases: PBM binding z-score (relative to random genomic background probes); higher = stronger binding; sequences stand for … in GC…GCGATTGACAGCGTAGAATGAAGG
[1] = test system: FXR:RXRa (NR concentration 270 nM, RXRa partner concentration 90 nM)
Method in brief: (§1)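 Antibodies against each partner of ligand-free nuclear receptor dimers (one per run) detected binding on custom Agilent 4×180K protein-binding microarrays after 1 h incubation. The double-stranded probes had 34-nt variable regions carrying direct-repeat seeds, single-nucleotide variants, half-site ablations and random human genomic background sequences. Binding z-scores, from regression-normalized fluorescence, use the random background probes as reference.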

[2] = test system: LXRa:RXRa (NR concentration 270 nM, RXRa partner concentration 90 nM)
Method in brief: as §1

[3] = test system: LXRa homodimer (NR concentration 270 nM)
Method in brief: as §1

[4] = test system: LXRb:RXRa (NR concentration 270 nM, RXRa partner concentration 90 nM)
Method in brief: as §1

[5] = test system: LXRb homodimer (NR concentration 270 nM)
Method in brief: as §1

[6] = test system: PPARa:RXRa (NR concentration 270 nM, RXRa partner concentration 90 nM)
Method in brief: as §1

[7] = test system: PPARg:RXRa (NR concentration 180 nM, RXRa partner concentration 90 nM)
Method in brief: as §1

[8] = test system: PPARg:RXRa 270nM:90nM, anti-RXR (NR concentration 270 nM, RXRa partner concentration 90 nM)
Method in brief: as §1

[9] = test system: PPARg:RXRa 30nM:10nM, anti-RXR (NR concentration 30 nM, RXRa partner concentration 10 nM)
Method in brief: as §1

[10] = test system: PPARg:RXRa 90nM:30nM, anti-RXR (NR concentration 90 nM, RXRa partner concentration 30 nM)
Method in brief: as §1

[11] = test system: PPARg:RXRa DBDmut IVT, anti-RXR (DBD mutation: RXRa K156A/R161A, NR concentration 270 nM, RXRa partner concentration 90 nM)
Method in brief: as §1

[12] = test system: PPARg:RXRa IVT, anti-PPARg (NR concentration 270 nM, RXRa partner concentration 90 nM)
Method in brief: as §1

[13] = test system: PPARg DBDmut:RXRa IVT, anti-PPARg (DBD mutation: PPARg1 K132A/R137A, NR concentration 270 nM, RXRa partner concentration 90 nM)
Method in brief: as §1

[14] = test system: PPARg DBDmut IVT, anti-PPARg (DBD mutation: PPARg1 K132A/R137A, NR concentration 270 nM)
Method in brief: as §1

[15] = test system: PPARg homodimer (NR concentration 180 nM)
Method in brief: as §1

[16] = test system: PXR:RXRa (NR concentration 270 nM, RXRa partner concentration 90 nM)
Method in brief: as §1

[17] = test system: PXR homodimer (NR concentration 270 nM)
Method in brief: as §1

[18] = test system: RARa:RXR (NR concentration 270 nM, RXRa partner concentration 90 nM)
Method in brief: as §1

[19] = test system: RARa homodimer (NR concentration 270 nM)
Method in brief: as §1

[20] = test system: RARb:RXRa (NR concentration 270 nM, RXRa partner concentration 90 nM)
Method in brief: as §1

| Sequence | PBM binding z-score [1] | PBM binding z-score [2] | PBM binding z-score [3] | PBM binding z-score [4] | PBM binding z-score [5] | PBM binding z-score [6] | PBM binding z-score [7] | PBM binding z-score [8] | PBM binding z-score [9] | PBM binding z-score [10] | PBM binding z-score [11] | PBM binding z-score [12] | PBM binding z-score [13] | PBM binding z-score [14] | PBM binding z-score [15] | PBM binding z-score [16] | PBM binding z-score [17] | PBM binding z-score [18] | PBM binding z-score [19] | PBM binding z-score [20] |
| --- | --- | --- | --- | --- | --- | --- | --- | --- | --- | --- | --- | --- | --- | --- | --- | --- | --- | --- | --- | --- |
| CTAACGAGGGCATGAGTTGATAGCAAATGCCGAT | 0.543 | 0.409 | -0.604 | 0.119 | -0.182 | 1.54 | 1.71 | 2.02 | 0.704 | 1.51 | 3.84 | 2.56 | 0.128 | 0.129 | 0.262 | 0.639 | 0.123 | 0.588 | 0.359 | 2.01 |
| ACTATTAGTCGAGACGAGGGCAACCGATAGGTTG | -0.123 | -0.246 | -0.369 | -0.122 | -0.111 | 0.186 | 0.668 | 0.119 | 0.0913 | 0.381 | -0.021 | 0.553 | 0.32 | -0.276 | 0.0526 | 0.376 | 0.101 | 0.238 | -0.112 | 0.812 |
| ATCTCTAGGTAACCTAGTTCAGTGAATGCCGAAC | 0.745 | 1.07 | 0.16 | 1.26 | 0.421 | 2.24 | 1.69 | 1.42 | 0.221 | 0.568 | 4.08 | 4.62 | 1.92 | 1.24 | 1.02 | 1.02 | 0.262 | 0.692 | 0.202 | 0.704 |
| CGTACGAGGGCATGAGTTGATAGCAAATGCCGAT | 0.342 | 0.419 | -0.557 | 0.284 | -0.608 | 1.23 | 1.11 | 1.07 | 0.157 | 0.878 | 1.2 | 1.22 | -0.964 | -0.327 | 0.331 | 0.557 | 0.0171 | 0.533 | -0.662 | 2.01 |
| CCTATTGGGCCAAAAAGGTCATTGATGCCGATAA | 3.69 | 4.37 | 2.45 | 4.04 | 0.266 | 4.6 | 2.25 | 3.39 | 0.941 | 2.81 | 1.89 | 2.64 | 0.177 | -0.558 | 2.26 | 4.74 | 2.45 | 4.98 | 1.26 | 3.79 |
| CCGACAGGGGCAAAGGTTACCATACTCAGTACGA | 2.65 | 2.32 | -0.14 | 2.73 | -0.622 | 4.74 | 7.39 | 7.14 | 5.17 | 7.95 | 0.215 | 3.27 | -0.209 | -0.953 | 1.78 | 3.35 | -0.101 | 5.32 | -0.576 | 2.89 |
| TAGCCTAGGTCATGCGCCAGTATACCACGCGAAC | 4.17 | 3.31 | 0.602 | 2.61 | 0.0918 | 3.83 | 2.77 | 3.08 | 0.794 | 1.89 | 1.95 | 3.1 | 1.01 | -0.0835 | 1.11 | 1.61 | -0.142 | 2.54 | -0.948 | 3.76 |
| CCTGCTAGGTCATTGGTCAGCTAAAGCAGCTCGC | 4.06 | 3.07 | 0.559 | 2.13 | 0.108 | 3.56 | 3.71 | 4.63 | 1.79 | 4.05 | 3.86 | 3.73 | 0.135 | -0.404 | 1.24 | 1.47 | 0.029 | 2.07 | -0.492 | 3.97 |
| TCTGCTAGGTCAGTTGGACAGCTAACGAGCTGCC | 0.721 | 0.508 | -0.846 | -0.0468 | 0.424 | 1.12 | 0.413 | 1.36 | 1.23 | 1.21 | 2.28 | 2.83 | 0.449 | 0.399 | -0.587 | -0.183 | -1.13 | -0.205 | -1.3 | 3.26 |
| AGAACGAGGGCACTCTGAGTTGATAGCAGAGTAG | 0.473 | 0.561 | -0.613 | -0.0145 | -0.411 | 1.35 | 1.21 | 1.19 | -0.0176 | 0.277 | 3.52 | 2.74 | 0.243 | -0.0516 | -0.209 | 1.14 | -0.0913 | 0.301 | -0.677 | 1.84 |
| ATACCAAGGTGATCGTGTGGTCGTTGATACTAAC | 0.493 | 0.0735 | -0.0332 | 0.23 | -0.176 | 0.206 | 0.285 | 0.406 | -0.115 | -0.212 | 0.658 | 0.953 | 0.0763 | 0.561 | 0.519 | 0.0212 | -0.0663 | 0.0038 | 0.00751 | 0.737 |
| TCTAGTTGGTCAAACGTCACACACTCGAAATGCG | 0.778 | 0.664 | 0.422 | 0.693 | 0.281 | 2.06 | 3.61 | 4.92 | 4.37 | 5.13 | 3.29 | 2.32 | 0.65 | 1.11 | 1.05 | 0.699 | 0.241 | 0.948 | 0.646 | 1.2 |
| CCTGCTAGGTCATGGTCAGCTATTCTACAGTATG | 3.41 | 2.49 | 0.199 | 1.79 | -0.409 | 3.28 | 2.34 | 2.63 | 0.534 | 1.64 | 4.23 | 3.4 | -0.449 | -0.223 | 2.13 | 1.28 | -0.498 | 2.3 | -0.317 | 3.95 |
| CCTTAAGGGTCACTGACAGGTTATAGCATTTGGA | 7.39 | 5.66 | 0.887 | 5.01 | 0.447 | 6.24 | 6.29 | 6.19 | 2.45 | 4.77 | 3.94 | 4.19 | 0.865 | 0.0136 | 3.85 | 4.69 | 0.0863 | 5.85 | 1.33 | 5.18 |
